This is an account of results in ChEMBL document CHEMBL4513216, “Probing the Open Global Health Chemical Diversity Library for Multistage-Active Starting Points for Next-Generation Antimalarials” (ACS Infect Dis, 2020).

Out of some 68,000 compounds screened, about 2,700 (4%) showed an effect of 50% or more. The sample holds strong results, similar compounds and a random draw of the others, so the mix is not that of the screen.

The subject of the test is Plasmodium berghei. In words: Screen against P. berghei liver stage (PbLuc), transformed with Luciferase, at 2uM. It counts as functional, HepG2. The settings on record: tested at 2 uM.
As for `Cn1ccnc1CN1CCN(CC(=O)NCc2ccccc2F)CC1`, the INHIBITION is given as 26.09%.

For the compound `CNc1nc(C2CCCN2C(C)=O)nc2c1CN(CCO)CC2` (centres undefined), the INHIBITION is given as -0.83%.

In the case of `Cc1cccc(CN2CCOC3(CCCN(CC(=O)N(C)C)C3)C2)n1` (centres undefined), the INHIBITION was -25.4%.

Turning to `Cc1cc(C(=O)NCC2OCCc3cn(CC4CC4)nc32)c(C)[nH]1` (centres undefined), the INHIBITION is listed as -28.58%.

Regarding `Cc1cc(C)n2c(CCCNS(=O)(=O)c3ccc(F)cc3)nnc2n1`, the INHIBITION is 6.62%.

Turning to `COCCCN1C(=O)CC[C@H]2CN(Cc3ncc[nH]3)CC[C@H]21`, the INHIBITION came out at 50.59%.

For the compound `COc1cccc(CN2C[C@@H]3COC[C@]3(CNC(=O)C3CC3)C2)c1`, the INHIBITION was -9.07%.

Consider `Nc1no[n+]([O-])c1C(=O)NCc1cccnc1`, for which the INHIBITION is -3.26%.

Consider `Cc1nc2[nH]cnc(NCCN3CCCC3)c-2n1`, for which the INHIBITION is given as -20.68%.

On to `Cn1c(CN2CCCCC2)nnc1C1CCN(c2nccc(N)n2)CC1`, for which the INHIBITION worked out at 21.2%.

With `O=c1c(NCc2ccco2)c(NCC(O)CN2CCOCC2)c1=O` (centres undefined), the INHIBITION was 53.33%.

In the case of `COc1ccsc1C(=O)Nc1cc(CN2CCOCC2)ccc1C`, the INHIBITION is 37.63%.

Turning to `COCCNC(=O)CSCc1nc(O)c2cc(C(C)C)sc2n1`, the INHIBITION is -43.28%.

In the case of `Cc1cccc(C(=O)N2CCN(C)CC2)c1NC(=O)c1ccncc1`, the INHIBITION is recorded as 29.22%.

In the case of `CN(C)c1nc2c(c(=O)[nH]1)CCN(C(=O)c1c[nH]c(=O)c(Cl)c1)C2`, the INHIBITION is on record as 33.9%.

Turning to `Cc1ccc(-n2cnnn2)cc1NCC(=O)Nc1cc(F)ccc1F`, the INHIBITION is reported as 19.95%.

`COCc1ccccc1C(=O)N1CCCC1Cn1nc(C)cc1C` (centres undefined): the INHIBITION was found to be -63.06%.

Turning to `CN1CCC(c2cccc(CCC(=O)NCC(N)=O)n2)CC1`, the INHIBITION is reported as 7.64%.

As for `O=C(O)c1ccccc1C1CCN(C2CCN(c3ccccc3)CC2)C1` (centres undefined), the INHIBITION is reported as 38.67%.

Regarding `Cc1ccc(C(=O)N2CCC3(CC2)CN(c2ccccn2)CCO3)cc1`, the INHIBITION is on record as 56.71%.

As to `Cc1cccc2[nH]cc(CC(=O)N3CCC(Nc4cccnn4)CC3)c12`, the INHIBITION is 64.16%.

`CCN(Cc1ccc2c(c1)OCCO2)S(=O)(=O)N(C)C(C)C`: the INHIBITION came to 63.95%.

For the compound `CC(C)(CNc1ccc2ccc(F)cc2n1)NS(C)(=O)=O`, the INHIBITION turned out to be 5.92%.

Take `Cc1nn(-c2ccccc2)c(C)c1CNC(=O)NC1CC(=O)N(C)C1` (centres undefined): the INHIBITION was 62.39%.

Regarding `N#Cc1ccccc1N1CCCN(C(=O)CCc2cccs2)CC1`, the INHIBITION came out at 16.08%.

For `CC1CCCN(c2ccccc2OCC(=O)NC2CCOCC2)C1` (centres undefined), the INHIBITION turned out to be 19.59%.

In the case of `CCCS(=O)(=O)N1CCC2(CC1)CN(CC1CCOC1)c1ccccc12` (centres undefined), the INHIBITION is reported as 27.67%.

For `COc1cccc(-c2cc(NCCN(C)C)nc3[nH]ccc23)n1`, the INHIBITION is reported as 0.51%.

Consider `COc1c(CNCCNC(=O)c2ccccc2)c(C)nn1C`, for which the INHIBITION is on record as 33.82%.

Consider `O=C(NCc1ccccn1)NCC(O)c1ccccc1C(F)(F)F` (centres undefined), for which the INHIBITION was -19.62%.

With `O=C(O)c1ncccc1OCC(F)(F)F`, the INHIBITION is given as 55.73%.

With `O=C(Cc1ccccc1Cl)Nc1cnn(C2CCOC2)c1` (centres undefined), the INHIBITION is 2.49%.

On to `CCc1nc(CC2CN(c3ncnc4sc(C)c(C)c34)CCO2)no1` (centres undefined), for which the INHIBITION is given as -7.81%.

For the compound `CCN1C(=O)C(c2ccccc2)CC12CCN(c1ncccn1)CC2` (centres undefined), the INHIBITION is on record as 30.4%.

Regarding `COCCNC(=O)C1CCCN(c2ccc3nncn3n2)C1` (centres undefined), the INHIBITION is -56.23%.

Take `CN(C)CCN1CCN(C(=O)c2ccn(C)c(=O)c2)CC1`: the INHIBITION came to 5.59%.

`Cc1cc(=O)n2ncnc2n1CC(O)c1ccccc1Cl` (centres undefined): the INHIBITION amounted to 5.36%.

Turning to `Cc1csc(CNC(=O)NCC(O)c2ccc(F)cc2F)n1` (centres undefined), the INHIBITION was -41.67%.

Consider `CN1CCC(c2cccc(-c3ccc(C(=O)O)cc3)n2)CC1`, for which the INHIBITION is -39.93%.

With `CCc1nc2ccccc2c(=O)n1CC1(O)CCN(C(=O)C(C)C)CC1`, the INHIBITION worked out at 59.91%.

Turning to `O=C1CC2(CCN(Cc3ccncc3)C2)CN1c1cccc(F)c1` (centres undefined), the INHIBITION is on record as 54.62%.

Regarding `COCCC(=O)N1CCC(C(=O)c2cc(C)cnc2N)CC1`, the INHIBITION was 41.56%.

Regarding `CCn1ccc(NC(=O)C2CCC(=O)N2Cc2ccc(C)o2)n1` (centres undefined), the INHIBITION is given as 45.14%.

As to `CC(NCCN1CCN(C(=O)C2CCCC2)CC1)c1ccccn1` (centres undefined), the INHIBITION is -21.99%.

For the compound `CN(C)S(=O)(=O)N1CCC(c2ccncn2)CC1`, the INHIBITION was -5.42%.

Consider `CN(Cc1cccnc1)C[C@@H]1OC[C@H]2CN(Cc3ccco3)CC[C@H]21`, for which the INHIBITION was 10.53%.

Regarding `O=C(NCc1cccc(F)c1F)c1cc(CN2CCCC(O)C2)on1` (centres undefined), the INHIBITION is recorded as -81.33%.

As to `c1ncn(Cc2nnc(C3CCN(CC4CC4)CC3)n2C2CC2)n1`, the INHIBITION was 30.96%.

Regarding `O=C(NC1CC1)C1=CC2(CCN(CC3CC3)CC2)c2ccccc21`, the INHIBITION came out at 11.73%.

With `O=C(NCC1CCS(=O)(=O)C1)c1ccc(NC(=O)c2ccco2)cc1` (centres undefined), the INHIBITION is -19.02%.

`CC(C)(C)C(=O)N1CCN(Cn2nccc2-c2cccnc2)CC1`: the INHIBITION worked out at 53%.

Regarding `CCN1C[C@@H]2C[C@H](C(=O)NCc3cccnc3)[C@H](C1)O2`, the INHIBITION worked out at -19.81%.

On to `O=C(NC1CC1)c1nc(Cn2c(C(F)F)nc3ccccc32)no1`, for which the INHIBITION was found to be 29.87%.

Consider `Cc1ccc(Nc2cc(N3CCN(S(C)(=O)=O)CC3)nc(C)n2)cc1`, for which the INHIBITION is 51.2%.

As to `O=C([C@H]1COC[C@H]2CN(C3CCOCC3)C[C@H]21)N1CCCO1`, the INHIBITION was determined as -17.39%.

Turning to `Fc1cc(Cl)cnc1N1CCCC(c2nccn2Cc2ccccn2)C1` (centres undefined), the INHIBITION amounted to 3.97%.

Consider `CNC(=O)NC(=O)CN1CCc2c(Br)ccc(F)c2C1`, for which the INHIBITION was found to be -20.8%.

In the case of `O=C(Nc1ccc(F)c(-n2cccc2)c1)NC1(CCO)CCOCC1`, the INHIBITION is on record as -13.38%.

As for `CO[C@@H]1CC[C@H]2[C@H]1OCCN2CCOCc1ccccc1`, the INHIBITION is on record as 3.11%.

As to `O=C1CO[C@H]2CN(S(=O)(=O)c3ccccc3)C[C@H]2N1c1ccccc1`, the INHIBITION amounted to 53.27%.

With `FC(F)Oc1ccc(NCc2nc(C3CC3)no2)c(OC(F)F)c1`, the INHIBITION is -35.14%.

Take `Cc1nnc2n1CCN(CCC(=O)Nc1sccc1C#N)C2`: the INHIBITION is -7.41%.

As to `COCCN1CCCC(CCCc2ccccn2)(C(N)=O)C1` (centres undefined), the INHIBITION was determined as 55.74%.

For `O=C(CCc1ccc2c(c1)OCO2)N1CCCC(n2cccn2)C1` (centres undefined), the INHIBITION worked out at -29.38%.
